Screens (PubChem)
The list is not random: actives were taken first. Their share in the collection is about 5.3%.
Tau fibril FP: qHTS for Inhibitors of Tau Fibril Formation, Fluorescence Polarization; Microtubule-associated protein tau (Homo sapiens), P10636; K18 P301L tau heparin fibrillization, Alexa594 FP, 6 h; Potency, µM (series often up to 57.7 µM), for inactives: at the top dose activity, negative = inhibition, hits mostly inhibitors; 0.39% of 280,000 active; AID 1468, 2008; also: potency is read from the fitted curve at half-maximal effect; nearly all actives have a fitted effect of over 55% in size
Target sequence (P10636 561-689 P618L limits assumed): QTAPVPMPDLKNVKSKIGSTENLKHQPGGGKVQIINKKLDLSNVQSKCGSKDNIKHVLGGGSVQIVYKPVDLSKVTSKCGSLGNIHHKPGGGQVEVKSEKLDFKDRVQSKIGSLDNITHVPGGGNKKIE
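Heparin (20 uM) drove fibril formation of recombinant tau K18 P301L, 15 uM unlabeled with 0.24 uM Alexa 594 label, for 6 hr at 37 C in 100 mM sodium acetate pH 7. Fluorescence polarization (555/632 nm) read 1 hr after 30 uM ThT.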
Tau fluor cs: Counterscreen qHTS for Inhibitors of Tau Fibril Formation, Fluorescence Polarization; Potency, µM (top dose mostly 57.7 µM), without a hit: top-dose activity change, negative = decrease; AID 1463, 2008; 0.93% of 280,000 active; tau K18 P301L Alexa594 fluorescence, heparin fibrillization; also: potency is read from the fitted curve at half-maximal effect; nearly all actives have a fitted effect of over 55% in size
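Human tau K18 P301L (15 uM unlabeled, 0.24 uM Alexa 594-labeled) in 100 mM sodium acetate pH 7 with 20 uM heparin, 6 hr at 37 C. ThT 30 uM added, 1 hr ambient; Alexa 594 FP and total fluorescence read at 555/632 nm.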
Tau ThT inhib: qHTS for Inhibitors of Tau Fibril Formation, Thioflavin T Binding; Microtubule-associated protein tau (Homo sapiens), P10636; recombinant tau K18 P301L (four-repeat tau fragment), heparin-induced fibrillization, ThT fluorescence; Potency, µM (doses to about 57.4 µM), for inactives: at the top dose activity, negative = inhibition, hits mostly inhibitors; 2.1% of 270,000 active; also: potency is read from the fitted curve at half-maximal effect; nearly all actives have a fitted effect of over 55% in size
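K18 P301L tau (15 uM + 0.24 uM Alexa 594-tagged), heparin 20 uM, NaOAc pH 7, 6 h 37 C; ThT 30 uM, 1 h RT, ex 450/em 510 nm.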
JMJD2E inh: qHTS Assay for Inhibitors of Human Jumonji Domain Containing 2E (JMJD2E) | Lysine-specific demethylase 4E (Homo sapiens), B2RXH2 | JMJD2E catalytic domain, FDH-coupled NADH fluorescence (FDH is formaldehyde dehydrogenase) | Potency, µM (titrated, usually from 57.1 µM), for inactives: at the highest dose activity change, negative = inhibition, actives largely listed as inhibitors | 1.6% of 230,000 active | AID 2147, 2009; active = well fitted inhibition curve with a large enough effect, not every such curve was filed as active; inconclusive = small, poorly fitted or top-dose-only effect, or another doubt; inactive = no such curve, though single readings can be large or run the other way;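 also: potency is read from the fitted curve at half-maximal effect; 0% = wells with enzyme and -100% = buffer wells without enzyme; nearly all actives have a fitted effect of over 50% in size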
Target sequence (B2RXH2 1-337 limits assumed): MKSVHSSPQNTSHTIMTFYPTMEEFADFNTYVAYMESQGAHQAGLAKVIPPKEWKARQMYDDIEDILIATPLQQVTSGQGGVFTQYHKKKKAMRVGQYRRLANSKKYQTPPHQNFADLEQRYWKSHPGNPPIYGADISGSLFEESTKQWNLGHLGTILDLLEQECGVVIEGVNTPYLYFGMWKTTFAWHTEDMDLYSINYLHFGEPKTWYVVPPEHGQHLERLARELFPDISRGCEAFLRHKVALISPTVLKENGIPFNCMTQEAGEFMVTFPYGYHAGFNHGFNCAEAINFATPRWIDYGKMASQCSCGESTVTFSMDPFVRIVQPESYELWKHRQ
FBPA coupling cs: qHTS Assay for Inhibitors of Fructose-1,6-bisphosphate Aldolase from Giardia Lamblia: Coupling assay counterscreen; coupling enzyme system counterscreen, AmpLite Red fluorescence; activity change, negative = inhibition, % at 58.2 µM, hits read low; 0.67% of 290,000 active; AID 2472, 2010; in the data active = activity change below about -30%
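Compounds tested against the coupling enzymes alone at 57.5 uM final; readout was AmpLite Red fluorescence (525/598 nm) after 20 min at RT.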
Sfp inh: qHTS Assay for Inhibitors of Bacillus subtilis Sfp phosphopantetheinyl transferase (PPTase) | 4'-phosphopantetheinyl transferase ffp (Bacillus subtilis), Q9F4F7 | Biochemical Sfp PPTase activity, qHTS | Potency, µM, without a hit: largest response in the series, negative = inhibition, actives largely listed as inhibitors | 3.5% of 310,000 active | AID 1490, 2009;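 also: the enzyme is Sfp with the accession as filed and its product quenches rhodamine fluorescence; potency is read from the fitted curve at half-maximal effect; 0% = enzyme reaction without inhibitor and -100% = no enzyme wells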
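Sfp 15 nM + cpd, 15 min RT; start w/ rhodamine-CoA 5 uM, BHQ-2-YbbR 12.5 uM (final); 50 mM Hepes pH 7.6, 10 mM MgCl2, 0.01% NP-40, 0.01% BSA; read 525/598 nm at 0 and 30 min.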
* marks the source's active call; other numbers are inactive results; i = inactive; ? = inconclusive; . = no result given; [ ] = dose if it differs, or a comment. Unless noted, calls follow the shape of the dose curve; as a rule, active = well fitted curve in the direction sought with a large enough effect; inconclusive = small, poorly fitted or top-dose-only effect, or another doubt; inactive = no such curve, though single readings can be large; an effect the other way counts as inactive or inconclusive. Unless noted, % is scaled to controls: 0 for no effect and ±100 for the full control effect.

SMILES | Tau fibril FP | Tau fluor cs | Tau ThT inhib | JMJD2E inh | FBPA coupling cs | Sfp inh
CCOC(=O)C1CCN(C(c2ccccc2)c2c(O)cc(C)n(Cc3ccco3)c2=O)CC1 (centres undefined) | -5% | -3% | ? | . | . | .
COC(=O)C1(C(=O)OC)CC2=CC(CC2=O)Cc2ccccc2[C@@H]1C[N+](=O)[O-] (some centres undefined) | -8% | -9% | -2% | -4% | 0 | 12%
CCn1c(N)c(C(=O)NCCCOC)sc1=S | ? | -12% | -13% | ? | -2 | 20µM*
CCO/C(C)=N/n1c2nc3ccccc3nc2c2c(=O)n(Cc3ccccc3Cl)c(C)nc21 | 7% | 0% | -12% | -19% | 3 | -5%
CCOC(=O)c1ccccc1NC(=O)C1CC(=O)N(C(C)(C)C)C1 (centres undefined) | . | . | . | . | 0 | 18%
Cc1ccc(CNC(=O)C2CCN(c3nn4cc(-c5ccc(F)cc5)nc4s3)CC2)cc1 | -5% | 2% | -14% | . | . | .
O=C(N/N=C/c1ccco1)c1ccncc1 | -4% | 4% | 9% | -6% | -14 | -67%
CCc1ccccc1NCC(=O)Nc1ccc(Cl)c(C(F)(F)F)c1 | ? | 18µM*[quencher] | -19% | -6% | -1 | 7%
COc1ccc(Nc2cc(C)c3c(O)cccc3n2)cc1 | ? | ? | . | -27% | -30* | ?
C=Cc1ccc(Cn2c(=O)cc(C)c3c(C)nn(C)c32)cc1 | 4% | 5% | ? | . | . | .
CCS(=O)(=O)N1CCc2cc(C(=O)N3CCN(c4cccc(C(F)(F)F)c4)CC3)ccc21 | 15% | ? | -13% | . | . | .
COc1ccc(-n2c(-c3ccc(C)cc3)n[nH]c2=S)cc1 | 8% | 0% | -3% | -5% | 1 | 89µM*
CCCOc1ccc(NC(=O)CC2C(=O)N(c3ccccc3)C(=O)N2CCC(C)C)cc1 (centres undefined) | 1% | ? | -15% | . | . | .
O=c1cc(-c2ccccc2)[nH]c2ccccc12 | -5% | -7% | -10% | ? | -2 | 11%
O/N=C/c1ccc2cccc(O)c2n1 | 1% | 2% | . | 32µM* | -12 | ?
O=C(CCc1ccccc1)NN1C(=O)C2C3C=CC(O3)C2C1=O (centres undefined) | 3% | 8% | 13% | -10% | 4 | 10µM*
O=C(O)c1cccc(S(=O)(=O)Nc2ccc3oc(=O)sc3c2)c1 | -5% | -3% | -13% | ? | 8 | 11µM*
O=c1c2ccccc2n2c(=S)[nH]nc2n1-c1ccccc1 | . | . | . | . | 5 | 45µM*
COc1ccc(Cc2nnc(N=Nc3c(O)[nH]c4ccc(Br)cc34)[nH]c2=O)cc1 | 1% | -27% | 16µM* | 15% | 3 | 27%
O=C(CNC(=O)C1COc2ccccc2O1)N/N=C/c1ccc(O)cc1O (centres undefined) | 4% | -11% | -11% | 28µM* | 1 | 29%
CCOc1cc(CNc2ccccc2)cc(Br)c1OCc1ccc(F)cc1 | 6% | ? | -12% | 1% | -7 | ?
CCOc1ccc(C(=O)c2ccncc2)cc1 | 8% | 4% | -2% | 2% | -1 | 13%
S=c1[nH]nc(-c2cc(-c3ccccc3)n[nH]2)n1/N=C/c1ccc(Br)s1 | 9% | ? | ? | -14% | 1 | 25µM*
Nn1c(Nc2ccccc2)nc2sc3c(c2c1=O)CCC3 | 2% | 28µM*[quencher] | 20µM* | ? | -3 | -22%
CCCOc1ccc(CNC(=O)c2ccc(C)c(-n3c(C)nc4cccnc43)c2)cc1 | 5% | 0% | 7% | . | . | .
SMILES | Tau fibril FP | Tau fluor cs | Tau ThT inhib | JMJD2E inh | FBPA coupling cs | Sfp inh
CC(C)(C)c1ccc(C(=O)Nc2nc3nc(-c4ccccc4)cc(=O)n3[nH]2)cc1 | ? | -10% | ? | . | . | .
COc1ccc(OC)c(CCNC(=O)Cn2ccc3cc(S(=O)(=O)N4CCCCC4)ccc32)c1 | 11% | -23% | -3% | . | . | .
Cc1cccc(N2CCN(C(=O)Cn3sc4nc(C)cc(C)c4c3=O)CC2C)c1 (centres undefined) | ? | -29% | 13µM* | ? | 3 | 3.5µM*
COC(=O)c1c(C(=O)OC)c2ccccn2c1C(=O)c1ccccc1 | . | . | . | . | -2 | 11%
CCOc1ccc(N/C=C/C(=O)c2ccccc2)c([N+](=O)[O-])c1 | -9% | ? | 1.4µM* | 3% | -1 | -2%
CN1CCc2c(sc(N)c2C(=O)O)C1 | ? | -10% | ? | ? | -7 | 28µM*
Cc1oc2ncn(CC(C)C)c(=O)c2c1C(=O)NCCCN(Cc1ccccc1)C(C)C | 2% | -3% | 1% | . | . | .
COc1cccc(C2=Nn3c(nnc3-c3cc(OC)cc(OC)c3)SC2)c1 | . | . | . | . | 0 | -24%
Cc1cc(C)nc(SC/C=C/c2ccccc2)n1 | . | . | . | . | -2 | 89µM*
O=C(C[n+]1ccccc1)Nc1c(Cl)cc(Cl)cc1Cl | -62% | -39% | 18µM* | -3% | -23 | 20µM*
CCN(CC)c1sc(S(=O)(=O)c2ccccc2)nc1S(=O)(=O)c1ccc(C)cc1 | -1% | -16% | 0% | . | . | .
NC1=NN=C(c2ccc3c(c2)OCCO3)CS1 | 2% | -17% | ? | 2% | -3 | 79µM*
CCCCCn1c(=O)[nH]c2cc(C(=O)NCc3ccc(C)cc3)ccc2c1=O | -14% | -4% | -9% | . | . | .
Cc1sc2nc3c4ccccc4c(NCc4ccco4)nn3c(=O)c2c1C | 35µM* | ? | 25µM* | ? | 0 | 18µM*
O=C(Nc1nnc(-c2ccc(Cl)cc2)o1)c1ccc(N2C(=O)CCC2=O)cc1 | -2% | 10% | 12% | -1% | -2 | 27%
C=CCNc1nnc(SC2CC(=O)N(c3ccc(OCCC)cc3)C2=O)s1 (centres undefined) | -4% | -8% | ? | -13% | 5 | 50µM*
